Data reported in ChEMBL document CHEMBL1157539, “Thousands of chemical starting points for antimalarial lead identification” (Nature, 2010).

Legend:
Assay type in all cases: functional
Plasmodium falciparum [1] = experiment: GSK_TCMDC: Inhibition of Plasmodium falciparum 3D7 in whole red blood cells, using parasite LDH activity as an index of growth. Test compounds present at 2uM
Plasmodium falciparum [2] = experiment: GSK_TCMDC: Inhibition of Plasmodium falciparum Dd2 in whole red blood cells, using parasite LDH activity as an index of growth. Test compounds present at 2uM
HepG2 = experiment: GSK_TCMDC: Percent inhibition of human HepG2 cell line. Test compounds present at 10uM.

| SMILES | Inhibition (Plasmodium falciparum [1]) [%] | Inhibition (Plasmodium falciparum [2]) [%] | Inhibition (HepG2) [%] |
| --- | --- | --- | --- |
| CN(C)c1ccc2c(c1)Sc1cc(N(C)C)ccc1N2C(=O)c1cccc(C(=O)O)c1 | 99 | 73 | 8 |
| O=[N+]([O-])c1ccc2nc(Nc3cccc(C(F)(F)F)c3)c(Nc3cccc(C(F)(F)F)c3)nc2c1 | 100 | 99 | 0 |
| O=C(Nc1ccc(-c2ccc(-c3nc4ccccc4[nH]3)s2)cc1)Nc1ccc(F)c(F)c1F | 99 | 97 | 57 |
| O=C(Nc1cccc(CN2CCCN(Cc3cccc(Cl)c3)CC2)c1)c1ccc(Br)cc1.O=C(O)C(F)(F)F | 92 | 16 | 38 |
| CC(C)Oc1ccccc1-c1csc(C(=O)NCC2CCN(Cc3ccc(C(C)(C)C)cc3)C2)c1.O=C(O)C(F)(F)F (stereo not given) | 90 | 45 | 59 |
| CCc1ccc(-c2nc3cc(NC(=O)c4ccc([N+](=O)[O-])o4)ccc3o2)cc1 | 97 | 80 | 4 |
| O=C(Nc1ccc(-c2cccc(-c3nc4ccccc4[nH]3)c2)cc1)Nc1ccsc1 | 100 | 90 | 56 |
| CCc1cn(CC(=O)N(CCOc2ccc(-c3ccc(C(F)(F)F)cc3)cc2)CCN(CC)CC)c(SCc2ccc(F)cc2)nc1=O | 95 | 29 | 46 |
| O=C(Nc1cccc(-c2ccc(CN3CCNCC3)cc2)c1)c1cccc(Cl)c1.O=C(O)C(F)(F)F | 92 | 4 | 30 |
| CC(C)c1ccc(NC(=O)N[C@H]2CCN(CCCCCNC(=O)/C=C/c3ccc(Cl)c(Cl)c3)C2)cc1 | 100 | 14 | 56 |
| CS(=O)(=O)CCNCc1cccc(-c2cc3c(Nc4ccc(OCc5cccc(F)c5)c(Cl)c4)ncnc3s2)c1.O=C(O)C(F)(F)F | 100 | 97 | 5 |
| Cc1ccccc1C1CCN(C2CCC(NC(=O)c3ccc(-c4ccccc4F)o3)CC2)CC1 (stereo not given) | 99 | 66 | 42 |
| O=S(=O)(c1ccc(OC(F)(F)F)cc1)C1CC2CCC(C1)N2S(=O)(=O)c1ccc(Cl)c(C(F)(F)F)c1 (stereo not given) | 100 | 95 | 1 |
| O=C(/C=C/c1cccc2ccccc12)NCCCCCN1CCC(c2c[nH]c3ccccc23)CC1 | 92 | 6 | 55 |
| O=C(O)C(F)(F)F.Oc1ccc(CCNc2nc(NCCCOc3ccccc3-c3cccnc3)nc(N3CCNCC3)n2)cc1 | 92 | 1 | 10 |
| COc1nc(Nc2cccc(C)c2)nc(OC)n1 | 94 | 0 | 46 |
| O=C(Nc1ccc2c(c1)OCO2)c1cc(-c2cccnc2)nc2ccc(Cl)cc12 | 89 | 41 | 9 |
| CCCc1ccc(S(=O)(=O)NC2CCN(C(=O)Nc3ccc(I)cc3)CC2)cc1 | 97 | 0 | 8 |
| Cc1cccc2nc(-c3cccc(-c4ccc(NC(=O)Nc5cccc(C#N)c5)cc4)c3)[nH]c12 | 100 | 91 | 50 |
| COc1ccc2ncc(F)c(CCN3C4CCC3CC(NCc3ccc5c(c3)OCCO5)C4)c2n1.Cl (stereo not given) | 100 | 35 | 27 |
| COc1cc(SC)ccc1C(=O)N1CC(C)CC(C)C1 (stereo not given) | 98 | 66 | 5 |
| CCn1c(-c2nonc2N)nc2c(-c3cccc(NC(=O)Nc4cccc(C(F)(F)F)c4)c3)ncc(OCCCN)c21.O=C(O)C(F)(F)F | 95 | 70 | 21 |
| N#CN1CC[C@@H](OC(=O)N[C@@H]2C[C@H]2c2ccccc2)C1 | 84 | 56 | 0 |
| Cc1cc(C)c(O)c(-c2cc(C(=O)Nc3ccc(S(=O)(=O)N4CC(C)OC(C)C4)cc3)[nH]n2)c1 (stereo not given) | 95 | 16 | 31 |
| NCC1CCCN1Cc1cccc(-c2cccc(-c3nc4cc(F)ccc4[nH]3)c2)c1.O=C(O)C(F)(F)F (stereo not given) | 100 | 65 | 10 |
| CC(=O)Nc1csc(-c2cnc(/C=C(\C)C[C@@H]3OC[C@H](C[C@@H]4O[C@H]4[C@@H](C)[C@H](C)O)[C@@H](O)[C@H]3O)o2)c1 | 94 | 8 | 1 |
| COc1ccc(CNc2ncc(-c3ccsc3)c(-c3nccs3)n2)cc1OC | 86 | 69 | 10 |
| N=C(NCc1ccccc1)Nc1nc(-c2ccc(OCCCn3ccnc3)cc2)cs1 | 100 | 55 | 10 |
| Cc1ccc2c(O)c([N+](=O)[O-])c(O)nc2c1 | 98 | 0 | 3 |
| COc1ccc(NC(=O)CCNc2cc(C)nc(NCCOc3ccccc3)n2)cc1.O=C(O)C(F)(F)F | 96 | 2 | 0 |
